“And” between values parts separate entries of the source, which are not always exact repeats. Equal values may be shown once. The source made the active and inactive calls. The calls were made as follows: active = hit-call score of the fitted dose curve at least 0.9, where 1 is the maximum; inactive = score below 0.9.

This is an account of results in PubChem BioAssay (EPA / NIEHS).

Common to all, as to conditions: mRNA level, 48 h; actives raise or lower the signal
Read-out in assay [1]: Hypoxia-inducible factor 1-alpha (Homo sapiens) (UniProt Q16665)
Put plainly: LTEA_HepaRG_HIF1A: Life Technologies and Expression Analysis (LTEA) Assay for Hypoxia-inducible factor 1 (HIF1A) Trancription factor using HepaRG (AID 2283503). The essentials:
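HepaRG, 48 h exposure, 8-pt half-log series from 100 uM, 0.5% DMSO vehicle, duplicates. Readout: HIF1A transcript by qRT-PCR (Fluidigm array), housekeeping-normalised. Bidirectional curve fit vs DMSO baseline.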

Read-out in assay [2]: 3-Hydroxy-3-Methylglutaryl-CoA Synthase 2 (HMGCS2), HMGCS2 (gene 3158)
Put plainly: LTEA_HepaRG_HMGCS2: Life Technologies and Expression Analysis (LTEA) Assay for 3-Hydroxy-3-Methylglutaryl-CoA Synthase 2 (HMGCS2) using HepaRG (AID 2283504). A digest of the protocol:
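qRT-PCR read-out of HMGCS2 transcript, normalised to three housekeeping genes, in HepaRG cells after 48 h chemical exposure. Eight-point curves from 100 uM, half-log dilutions, 0.5% DMSO vehicle; gain or loss fitted relative to DMSO baseline.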

Read-out in assay [3]: HGF (gene 3082)
The assay is described as follows: LTEA_HepaRG_HGF: Life Technologies and Expression Analysis (LTEA) Assay for Hepatocyte Growth Facto (HGF) using HepaRG (AID 2283505). A digest of the protocol: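 HepaRG, 48 h dosing, 8-pt half-log series from 100 uM in 0.5% DMSO, duplicates. Readout: TaqMan qRT-PCR of HGF mRNA, housekeeping-normalized; bidirectional curve fit vs DMSO baseline.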

Read-out in assay [4]: Insulin Like Growth Factor 1 (IGF1), IGF1 (gene 3479)
Put plainly: LTEA_HepaRG_IGF1: Life Technologies and Expression Analysis (LTEA) Assay for Insulin Like Growth Factor 1 (IGF1) using HepaRG (AID 2283506). The essentials:
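Differentiated human HepaRG cells were dosed for 48 h in serum-free induction medium with 0.5% DMSO, eight half-log concentrations up to 100 uM, in duplicate. IGF1 mRNA was quantified by qRT-PCR normalized to ACTB, GAPDH, POLR2A; bidirectional fitting versus DMSO.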

Read-out in assay [5]: Intercellular Adhesion Molecule 1 (ICAM1), ICAM1 (gene 3383)
The assay is described as follows: LTEA_HepaRG_ICAM1: Life Technologies and Expression Analysis (LTEA) Assay for Intercellular Adhesion Molecule 1 (ICAM1) using HepaRG (AID 2283507). A digest of the protocol: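 HepaRG, 48 h exposure, 8-pt half-log series from 100 uM, 0.5% DMSO vehicle, duplicates. Readout: TaqMan qRT-PCR mRNA, housekeeping-normalized (ACTB/GAPDH/POLR2A). Bidirectional curve fit vs DMSO baseline.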

Read-out in assay [6]: Insulin-like growth factor-binding protein 1 (IGFBP1), IGFBP1 (gene 3484)
The assay is described as follows: LTEA_HepaRG_IGFBP1: Life Technologies and Expression Analysis (LTEA) Assay for Insulin-like growth factor-binding protein 1 (IGFBP1) using HepaRG (AID 2283508). The essentials:
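qRT-PCR mRNA read-out (TaqMan, Fluidigm array), normalised to three housekeeping genes; HepaRG cells, 48 h exposure, 8-pt half-log series from 100 uM, 0.5% DMSO vehicle; bidirectional curve fit vs DMSO baseline.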

Read-out in assay [7]: Interleukin 6 (IL6), IL6 (gene 3569)
Put plainly: LTEA_HepaRG_IL6: Life Technologies and Expression Analysis (LTEA) Assay for Interleukin 6 (IL6) using HepaRG (AID 2283509). A digest of the protocol:
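HepaRG, ~100,000 cells/well, 48 h pre-culture; serum-free induction medium; cmpd 8-pt half-log from 100 uM, 0.5% DMSO, duplicate, 48 h. Lysis in RLT, TaqMan qRT-PCR; gain or loss vs DMSO.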

Read-out in assay [8]: Interleukin 6 Receptor (IL6R), IL6R (gene 3570)
The assay is described as follows: LTEA_HepaRG_IL6R: Life Technologies and Expression Analysis (LTEA) Assay for Interleukin 6 Receptor (IL6R) using HepaRG (AID 2283510). The essentials: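 Differentiated human HepaRG cells, plated 48 h then switched to serum-free induction medium, were dosed in duplicate for 48 h at eight half-log concentrations up to 100 uM in 0.5% DMSO. IL6R mRNA quantified by qRT-PCR, normalized to ACTB/GAPDH/POLR2A; bidirectional fit versus DMSO.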

Read-out in assay [9]: Potassium channel subfamily K member 1 (KCNK1), KCNK1 (gene 3775)
Put plainly: LTEA_HepaRG_KCNK1: Life Technologies and Expression Analysis (LTEA) Assay for Potassium channel subfamily K member 1 (KCNK1) using HepaRG (AID 2283511). The essentials:
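Gain or loss of KCNK1 mRNA is the read-out, quantified by qRT-PCR against three housekeeping genes after 48 h chemical treatment of human HepaRG liver cells. Concentrations ran from 100 uM downward in half-log steps, vehicle 0.5% DMSO.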

Read-out in assay [10]: Keratin 19 (KRT19), KRT19 (gene 3880)
The assay is described as follows: LTEA_HepaRG_KRT19: Life Technologies and Expression Analysis (LTEA) Assay for Keratin 19 (KRT19) using HepaRG (AID 2283512). A digest of the protocol:
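HepaRG, 48 h chemical exposure, 8-pt half-log CRC from 100 uM, 0.5% DMSO vehicle, duplicates. Readout: TaqMan qRT-PCR of KRT19 mRNA, housekeeping-normalized (ACTB/GAPDH/POLR2A). Bidirectional fit vs DMSO baseline.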

Chain of Hypoxia-inducible factor 1-alpha (Homo sapiens) (Q16665 whole entry, looked up): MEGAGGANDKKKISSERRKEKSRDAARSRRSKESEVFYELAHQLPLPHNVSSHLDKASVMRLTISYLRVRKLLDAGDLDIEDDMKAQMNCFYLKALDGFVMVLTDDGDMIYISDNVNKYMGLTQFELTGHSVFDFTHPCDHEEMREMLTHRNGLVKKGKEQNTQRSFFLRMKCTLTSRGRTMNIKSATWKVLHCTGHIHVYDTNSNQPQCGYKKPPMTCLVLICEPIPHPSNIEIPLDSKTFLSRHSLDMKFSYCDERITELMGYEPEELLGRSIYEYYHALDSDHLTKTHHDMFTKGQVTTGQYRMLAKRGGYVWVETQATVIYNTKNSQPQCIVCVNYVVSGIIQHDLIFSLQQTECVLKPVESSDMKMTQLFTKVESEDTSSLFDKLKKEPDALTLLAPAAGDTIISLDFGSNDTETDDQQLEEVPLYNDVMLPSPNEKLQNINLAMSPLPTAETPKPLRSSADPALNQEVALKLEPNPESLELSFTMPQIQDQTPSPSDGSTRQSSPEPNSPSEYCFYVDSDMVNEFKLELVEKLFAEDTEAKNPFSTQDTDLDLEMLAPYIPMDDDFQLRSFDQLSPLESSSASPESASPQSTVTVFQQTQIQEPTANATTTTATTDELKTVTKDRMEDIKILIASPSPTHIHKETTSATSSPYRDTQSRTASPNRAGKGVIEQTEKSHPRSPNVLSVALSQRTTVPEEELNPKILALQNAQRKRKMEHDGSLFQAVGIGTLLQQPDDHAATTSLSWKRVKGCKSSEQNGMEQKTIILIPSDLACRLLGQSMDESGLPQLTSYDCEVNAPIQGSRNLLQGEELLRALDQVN

In general, AC50 refers to the midpoint of the concentration-response curve, whichever way the signal moves. Take `O=[N+]([O-])/N=C1\NCCN1Cc1ccc(Cl)nc1`: the result in [1], in assay [3], in assay [5], in [6], in [7] and in assay [9] was inactive. In addition, the compound was called inactive in assay [10]. Further, the AC50 in assay [2] was 33.9 µM (active); in assay [4] it was 23 µM (active); in assay [8], 39 µM (active).
Take `CCC(C)Nc1c([N+](=O)[O-])cc(C(C)(C)C)cc1[N+](=O)[O-]` (stereo not drawn): the result in assay [1], in assay [3], in [5], in assay [6], in [7] and in [8] was inactive. For the same compound, the call in assay [9] and in assay [10] was inactive. For the same compound, the AC50 in [2] is 50 µM (active); in assay [4], 48 µM (active).
In the case of `CCc1ccc(C(=O)NN(C(=O)c2cc(C)cc(C)c2)C(C)(C)C)cc1`, the result in assay [1], in assay [3], in assay [4], in assay [5], in assay [6] and in assay [7] was inactive. For the same compound, the compound was called inactive in [8], in assay [9] and in assay [10]. Besides, in assay [2], the AC50 is 50 µM (active).
Turning to `CCC(C)(NC(=O)c1cc(Cl)c(C)c(Cl)c1)C(=O)CCl` (stereo not drawn), the compound was classed as inactive in assay [1], in assay [4], in assay [5], in assay [7] and in assay [8]. For the same compound, the AC50 in assay [2] is 80.6 µM (active); in assay [3], 77.4 µM (active); in assay [6] it was 80.8 µM (active); in assay [9], 50.2 µM (active); in assay [10] it was 32.4 µM (active).
Regarding `CCOC1Oc2ccc(OS(C)(=O)=O)cc2C1(C)C` (stereo not drawn), the compound was called inactive in [1], in assay [3], in assay [5] and in [9]. Further, the AC50 in assay [2] was 79.4 µM (active); in [4], 62.3 µM (active); in assay [6], 79.4 µM (active); in assay [7] it was 89.4 µM (active); in [8], 60.7 µM (active); in assay [10], 66 µM (active).
In the case of `O=C(O)CCCOc1ccc(Cl)cc1Cl`, the call in assay [1], in assay [2], in [3], in assay [4], in assay [5] and in [6] was inactive. The compound was called inactive in [7], in assay [8], in [9] and in [10].
`C#CCN1C(=O)COc2cc(F)c(N3C(=O)C4=C(CCCC4)C3=O)cc21`: the compound was called inactive in assay [1], in assay [2], in assay [3], in assay [5], in assay [6] and in assay [7]. The call in [8], in assay [9] and in assay [10] was inactive. Also, the AC50 in assay [4] is 23.5 µM (active).
For `C[C@H]1[C@H](c2ccc(Cl)cc2)SC(=O)N1C(=O)NC1CCCCC1`, the compound was classed as inactive in assay [1], in assay [3], in assay [8] and in [9]. Besides, the AC50 was 38.2 µM (active) in assay [2]; 40.1 µM (active) in assay [4]; 81.3 µM (active) in assay [5]; 75.4 µM (active) in assay [6]; 77.7 µM (active) in assay [7]; 50 µM (active) in [10].
As to `CNC(=O)Oc1cccc(N=CN(C)C)c1`, the call in assay [1], in assay [2], in assay [3], in assay [4], in assay [5] and in [6] was inactive. In addition, the outcome in assay [7], in assay [8], in [9] and in assay [10] was inactive.
For the compound `COP(=S)(OC)Oc1ccc([N+](=O)[O-])cc1`, the call in assay [1], in [2], in assay [3], in [4], in [5] and in assay [6] was inactive. Besides, the compound was called inactive in assay [7], in assay [8], in assay [9] and in assay [10].
For `Clc1ccccc1-c1nnc(-c2ccccc2Cl)nn1`, the call in [1], in assay [2], in assay [3], in [4], in assay [5] and in assay [6] was inactive. Besides, the call in assay [7], in assay [8] and in assay [9] was inactive. For the same compound, the AC50 in assay [10] was 21.5 µM (active).
In the case of `COP(=O)(OC)OC=C(Cl)Cl`, the call in assay [1], in assay [2], in assay [3], in assay [4], in assay [5] and in assay [6] was inactive. The compound was classed as inactive in assay [7], in [8], in assay [9] and in assay [10].
`CN1CSC(=S)N(C)C1`: the outcome in [1], in assay [2], in assay [3], in assay [4], in assay [5] and in assay [6] was inactive. Moreover, the call in assay [7], in assay [8], in assay [9] and in [10] was inactive.
`O=C(Nc1ccccc1)Nc1cnns1`: the outcome in assay [1], in assay [3], in assay [5], in assay [8] and in [9] was inactive. Further, the AC50 in [2] is 73.7 µM (active); in assay [4] it was 50 µM (active); in assay [6] it was 83.5 µM (active); in assay [10], 50 µM (active).
For the compound `CNC(=O)Oc1ccccc1OC(C)C`, the compound was classed as inactive in [1], in assay [2], in assay [3], in [4], in [5] and in assay [6]. Besides, the outcome in assay [7], in assay [8], in assay [9] and in [10] was inactive.
On to `CCCN(CCOc1c(Cl)cc(Cl)cc1Cl)C(=O)n1ccnc1`, for which the outcome in [1] and in assay [3] was inactive. The AC50 in [2] was 29.7 µM (active); in [4], 24.4 µM (active); in assay [5] it was 50 µM (active); in assay [6], 24.4 µM (active); in assay [7], 36.5 µM (active); in [8], 87.1 µM (active). The AC50 was 62 µM (active) in assay [9] and 12.7 µM (active) in [10].
On to `CNC(=O)CSP(=S)(OC)OC`, for which the outcome in [1], in assay [2], in [3], in assay [4], in [5] and in assay [6] was inactive. In addition, the call in [7], in assay [8], in assay [9] and in assay [10] was inactive.
On to `O=C(O)COc1ccc(Cl)cc1Cl`, for which the outcome in [1], in assay [2], in assay [3], in assay [4], in [5] and in assay [7] was inactive. In addition, the result in [8], in assay [9] and in [10] was inactive.
As for `CCC(C)(C)C(=O)OC1=C(c2ccc(Cl)cc2Cl)C(=O)OC12CCCCC2`, the compound was called inactive in assay [1], in [3], in [5], in [6], in [7] and in [8]. The result in assay [9] and in assay [10] was inactive. The AC50 was 50 µM (active) in [2] and 31.1 µM (active) in assay [4].
Consider `Cc1[nH]c(=O)n(C(C)(C)C)c(=O)c1Cl`, for which the compound was classed as inactive in assay [1], in assay [2], in [3], in assay [4], in [5] and in assay [7]. The result in assay [8] and in [9] was inactive. Besides, the AC50 in [6] and in [10] was 50 µM (active) each time.
Take `O=S1OCC2C(CO1)C1(Cl)C(Cl)=C(Cl)C2(Cl)C1(Cl)Cl` (stereo not drawn): the compound was classed as inactive in assay [1], in [3], in assay [5], in [7], in [9] and in assay [10]. Also, the AC50 in assay [2] is 77.3 µM (active); in assay [4] it was 42.2 µM (active); in assay [6] it was 83.4 µM (active); in [8] it was 11.4 µM (active).
Consider `O=C(O)C(F)(F)C(F)(F)C(F)(F)C(F)(F)C(F)(F)C(F)(F)C(F)(F)F`, for which the compound was classed as inactive in assay [1], in [3], in assay [4], in [5], in assay [6] and in [7]. The outcome in [8], in assay [9] and in assay [10] was inactive. The AC50 in assay [2] is 15.2 µM (active) and 7.54 µM (active).
Take `CCCN(CCC)c1c([N+](=O)[O-])cc(C(F)(F)F)cc1[N+](=O)[O-]`: the call in assay [1], in assay [2], in [3], in assay [4], in assay [5] and in assay [6] was inactive. The outcome in assay [7], in [8], in [9] and in assay [10] was inactive.
